Assay results from ChEMBL document CHEMBL2218924, “A broad activity screen in support of a chemogenomic map for kinase signalling research and drug discovery” (Biochem J, 2013).

Assays:
[1] = biological target: T1, Mitogen-activated protein kinase kinase kinase 5 (Homo sapiens) (UniProt Q99683); conditions: at 10 µM
T1 sequence (whole entry): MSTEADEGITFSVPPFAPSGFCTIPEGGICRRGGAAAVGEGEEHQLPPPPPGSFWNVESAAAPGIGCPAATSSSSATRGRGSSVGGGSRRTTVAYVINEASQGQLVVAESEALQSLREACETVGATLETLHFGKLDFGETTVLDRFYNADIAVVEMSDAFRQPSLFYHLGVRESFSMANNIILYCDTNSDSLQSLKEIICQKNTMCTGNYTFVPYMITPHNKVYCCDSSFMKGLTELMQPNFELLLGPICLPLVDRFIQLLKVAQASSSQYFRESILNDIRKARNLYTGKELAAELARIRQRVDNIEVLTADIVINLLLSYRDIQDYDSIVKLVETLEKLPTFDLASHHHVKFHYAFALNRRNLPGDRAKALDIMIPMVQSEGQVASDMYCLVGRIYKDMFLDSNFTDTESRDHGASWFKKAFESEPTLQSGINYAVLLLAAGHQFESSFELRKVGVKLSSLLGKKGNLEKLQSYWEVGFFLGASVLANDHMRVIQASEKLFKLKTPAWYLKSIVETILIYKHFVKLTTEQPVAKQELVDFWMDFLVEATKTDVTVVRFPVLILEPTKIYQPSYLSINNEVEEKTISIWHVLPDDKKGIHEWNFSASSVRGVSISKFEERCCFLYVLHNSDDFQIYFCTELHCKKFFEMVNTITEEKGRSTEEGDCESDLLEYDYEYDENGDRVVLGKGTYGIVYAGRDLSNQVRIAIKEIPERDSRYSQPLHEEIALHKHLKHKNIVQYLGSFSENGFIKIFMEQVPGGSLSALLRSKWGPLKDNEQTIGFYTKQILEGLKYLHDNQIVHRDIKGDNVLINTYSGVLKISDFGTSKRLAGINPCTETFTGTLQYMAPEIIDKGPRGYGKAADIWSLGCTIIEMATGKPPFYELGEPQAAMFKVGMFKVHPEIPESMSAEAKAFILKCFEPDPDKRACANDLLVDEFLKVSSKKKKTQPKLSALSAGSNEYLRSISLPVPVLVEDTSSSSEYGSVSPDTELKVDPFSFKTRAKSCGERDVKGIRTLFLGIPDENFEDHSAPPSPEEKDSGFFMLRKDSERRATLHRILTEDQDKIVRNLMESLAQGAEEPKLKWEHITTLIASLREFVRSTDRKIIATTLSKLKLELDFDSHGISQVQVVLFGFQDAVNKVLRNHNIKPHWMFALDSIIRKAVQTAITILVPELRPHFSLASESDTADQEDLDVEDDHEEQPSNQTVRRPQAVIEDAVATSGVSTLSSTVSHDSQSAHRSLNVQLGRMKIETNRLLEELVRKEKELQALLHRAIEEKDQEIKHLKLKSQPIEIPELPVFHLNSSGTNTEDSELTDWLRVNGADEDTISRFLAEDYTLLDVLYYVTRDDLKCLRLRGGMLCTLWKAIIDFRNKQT

[2] = biological target: Tyrosine-protein kinase ABL1 (Homo sapiens) (UniProt P00519); conditions: at 1 µM
Tyrosine-protein kinase ABL1 (Homo sapiens), sequence (P00519 whole entry): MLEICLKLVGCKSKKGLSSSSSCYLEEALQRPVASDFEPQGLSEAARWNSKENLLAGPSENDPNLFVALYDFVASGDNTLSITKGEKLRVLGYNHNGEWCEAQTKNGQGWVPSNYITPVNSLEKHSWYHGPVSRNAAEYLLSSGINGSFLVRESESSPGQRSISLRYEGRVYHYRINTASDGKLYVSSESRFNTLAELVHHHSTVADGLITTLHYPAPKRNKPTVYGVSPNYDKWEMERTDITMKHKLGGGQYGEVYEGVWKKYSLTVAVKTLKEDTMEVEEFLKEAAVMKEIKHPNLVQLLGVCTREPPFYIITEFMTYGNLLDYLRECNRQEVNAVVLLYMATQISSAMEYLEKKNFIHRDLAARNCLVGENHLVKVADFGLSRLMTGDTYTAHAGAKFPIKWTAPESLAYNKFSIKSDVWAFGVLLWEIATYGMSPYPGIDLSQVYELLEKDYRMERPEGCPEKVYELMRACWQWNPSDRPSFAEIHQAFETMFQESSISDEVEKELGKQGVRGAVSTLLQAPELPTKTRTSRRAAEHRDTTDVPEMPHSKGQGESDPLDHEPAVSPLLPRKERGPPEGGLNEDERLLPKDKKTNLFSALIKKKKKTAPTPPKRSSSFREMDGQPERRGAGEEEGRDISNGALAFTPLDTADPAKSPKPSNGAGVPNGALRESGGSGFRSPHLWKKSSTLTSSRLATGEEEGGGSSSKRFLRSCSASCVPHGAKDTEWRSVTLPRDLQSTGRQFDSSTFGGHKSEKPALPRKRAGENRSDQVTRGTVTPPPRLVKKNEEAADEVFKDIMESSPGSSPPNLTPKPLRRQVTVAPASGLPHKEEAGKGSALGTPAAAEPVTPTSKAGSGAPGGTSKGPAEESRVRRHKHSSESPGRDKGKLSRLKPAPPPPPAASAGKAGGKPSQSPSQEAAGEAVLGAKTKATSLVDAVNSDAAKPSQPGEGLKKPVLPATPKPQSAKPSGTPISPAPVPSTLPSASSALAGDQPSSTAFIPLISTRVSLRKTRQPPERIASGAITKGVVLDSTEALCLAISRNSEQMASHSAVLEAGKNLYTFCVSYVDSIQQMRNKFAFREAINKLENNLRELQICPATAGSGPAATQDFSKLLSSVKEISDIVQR

[3] = biological target: Tyrosine-protein kinase ABL1 (Homo sapiens) (UniProt P00519); conditions: at 10 µM
[4] = biological target: Tyrosine-protein kinase ABL2 (Homo sapiens) (UniProt P42684); conditions: at 1 µM
Tyrosine-protein kinase ABL2 (Homo sapiens), sequence (P42684 whole entry): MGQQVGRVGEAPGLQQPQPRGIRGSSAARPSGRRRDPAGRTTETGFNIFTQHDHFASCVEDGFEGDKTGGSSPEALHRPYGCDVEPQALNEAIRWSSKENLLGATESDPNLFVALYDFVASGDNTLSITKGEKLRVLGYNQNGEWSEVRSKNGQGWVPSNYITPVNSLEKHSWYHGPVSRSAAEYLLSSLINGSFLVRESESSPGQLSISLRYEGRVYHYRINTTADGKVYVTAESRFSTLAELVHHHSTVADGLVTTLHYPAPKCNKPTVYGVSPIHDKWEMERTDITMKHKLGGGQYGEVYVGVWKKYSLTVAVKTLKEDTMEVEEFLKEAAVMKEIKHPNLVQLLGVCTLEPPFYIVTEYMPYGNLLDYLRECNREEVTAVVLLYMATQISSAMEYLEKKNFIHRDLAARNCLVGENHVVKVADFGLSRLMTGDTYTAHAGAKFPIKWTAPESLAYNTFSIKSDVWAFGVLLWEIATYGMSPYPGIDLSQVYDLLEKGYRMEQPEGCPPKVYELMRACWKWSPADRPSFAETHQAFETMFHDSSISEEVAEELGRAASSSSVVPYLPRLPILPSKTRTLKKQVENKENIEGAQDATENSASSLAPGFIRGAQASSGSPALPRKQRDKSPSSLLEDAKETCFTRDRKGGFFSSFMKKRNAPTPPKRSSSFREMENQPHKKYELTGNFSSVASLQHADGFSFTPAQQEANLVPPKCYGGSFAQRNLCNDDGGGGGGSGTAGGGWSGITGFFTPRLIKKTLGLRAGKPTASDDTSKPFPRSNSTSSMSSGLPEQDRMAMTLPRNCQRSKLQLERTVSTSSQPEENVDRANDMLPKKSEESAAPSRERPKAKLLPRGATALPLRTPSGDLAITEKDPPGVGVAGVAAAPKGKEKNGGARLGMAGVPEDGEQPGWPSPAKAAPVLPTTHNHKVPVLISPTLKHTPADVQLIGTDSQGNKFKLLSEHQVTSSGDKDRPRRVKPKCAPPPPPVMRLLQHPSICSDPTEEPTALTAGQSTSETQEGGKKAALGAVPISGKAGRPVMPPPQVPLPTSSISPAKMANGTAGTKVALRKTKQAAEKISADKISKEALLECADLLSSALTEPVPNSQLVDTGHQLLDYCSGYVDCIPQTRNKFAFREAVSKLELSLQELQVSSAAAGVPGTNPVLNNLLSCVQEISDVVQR

[5] = biological target: Tyrosine-protein kinase ABL2 (Homo sapiens) (UniProt P42684); conditions: at 10 µM
[6] = biological target: T2, Aurora kinase A (Homo sapiens) (UniProt O14965); conditions: at 1 µM
T2 sequence (whole entry): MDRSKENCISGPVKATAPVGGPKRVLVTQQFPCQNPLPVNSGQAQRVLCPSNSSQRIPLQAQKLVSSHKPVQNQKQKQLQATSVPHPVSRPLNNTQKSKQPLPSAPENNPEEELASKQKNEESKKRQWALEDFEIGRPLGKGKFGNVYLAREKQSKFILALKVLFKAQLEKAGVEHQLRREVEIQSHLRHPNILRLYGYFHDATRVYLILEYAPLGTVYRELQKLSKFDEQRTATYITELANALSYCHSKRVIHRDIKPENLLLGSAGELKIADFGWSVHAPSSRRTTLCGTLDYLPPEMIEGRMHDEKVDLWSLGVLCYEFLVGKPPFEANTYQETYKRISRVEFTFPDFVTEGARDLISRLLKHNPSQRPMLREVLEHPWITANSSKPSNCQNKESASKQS

[7] = biological target: T2, Aurora kinase A (Homo sapiens); conditions: at 10 µM
[8] = biological target: Aurora kinase B (Homo sapiens) (UniProt Q96GD4); conditions: at 1 µM
Aurora kinase B (Homo sapiens), sequence (Q96GD4 whole entry): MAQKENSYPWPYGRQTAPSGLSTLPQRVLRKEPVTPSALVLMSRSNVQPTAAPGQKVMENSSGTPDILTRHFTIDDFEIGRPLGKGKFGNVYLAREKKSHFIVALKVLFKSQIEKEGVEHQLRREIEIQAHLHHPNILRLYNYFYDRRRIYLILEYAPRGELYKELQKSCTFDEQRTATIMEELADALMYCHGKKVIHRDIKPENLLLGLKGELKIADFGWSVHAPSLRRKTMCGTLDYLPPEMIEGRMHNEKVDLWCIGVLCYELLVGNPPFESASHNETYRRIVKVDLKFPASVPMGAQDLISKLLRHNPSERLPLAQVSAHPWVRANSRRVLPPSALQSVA

[9] = biological target: Aurora kinase B (Homo sapiens) (UniProt Q96GD4); conditions: at 10 µM
[10] = biological target: T3, Protein kinase C zeta type (Homo sapiens) (UniProt Q05513); conditions: at 1 µM
T3 sequence (whole entry): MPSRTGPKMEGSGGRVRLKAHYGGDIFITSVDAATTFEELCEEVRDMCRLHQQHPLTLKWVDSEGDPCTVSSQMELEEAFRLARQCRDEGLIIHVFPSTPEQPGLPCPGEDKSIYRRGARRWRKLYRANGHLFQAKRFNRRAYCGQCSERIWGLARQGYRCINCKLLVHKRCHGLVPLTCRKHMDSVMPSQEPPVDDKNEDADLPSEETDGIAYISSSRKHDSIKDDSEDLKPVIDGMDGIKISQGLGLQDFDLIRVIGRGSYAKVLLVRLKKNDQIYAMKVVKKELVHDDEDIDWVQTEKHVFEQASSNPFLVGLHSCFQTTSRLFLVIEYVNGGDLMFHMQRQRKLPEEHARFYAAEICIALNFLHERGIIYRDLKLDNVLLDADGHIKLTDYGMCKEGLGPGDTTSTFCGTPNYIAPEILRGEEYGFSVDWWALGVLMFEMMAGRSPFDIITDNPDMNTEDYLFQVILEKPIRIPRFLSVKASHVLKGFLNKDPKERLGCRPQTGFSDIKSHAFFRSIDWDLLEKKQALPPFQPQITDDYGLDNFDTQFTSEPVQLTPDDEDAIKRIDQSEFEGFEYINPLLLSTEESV

| SMILES | residual activity [1] [%] | residual activity [2] [%] | residual activity [3] [%] | residual activity [4] [%] | residual activity [5] [%] | residual activity [6] [%] | residual activity [7] [%] | residual activity [8] [%] | residual activity [9] [%] | residual activity [10] |
| --- | --- | --- | --- | --- | --- | --- | --- | --- | --- | --- |
| COc1cc2ncc(-c3ccccc3)nc2cc1OC | 77 | 96 | 83 | 99 | 84 | 83 | 98 | 83 | 50 |  |
| CC[n+]1c(/C=C/N(C)c2ccccc2)n(-c2ccccc2)c2ccc(-c3nc4ccccc4s3)cc21 | 102 | 115 | 146 | 112 | 85 | 117 | 139 | 139 | 91 | 107% (inactive) |
| N#CC(C#N)=C(N)/C(C#N)=C/c1ccc(O)cc1 | 93 | 87 | 78 |  |  | 83 | 85 | 81 | 62 |  |
| Oc1ccc(-c2nc(-c3ccc(F)cc3)c(-c3ccncc3)[nH]2)cc1 | 80 | 98 | 95 | 78 | 41 | 105 | 89 | 69 | 58 | 113% (inactive) |
| O=C1Nc2ccc(Br)cc2/C1=C\c1cc2c([nH]1)CCCC2 | 81 | 105 | 75 |  |  |  |  | 18 | 8 | 103% (inactive) |
| CN(C)c1ccc(/C=C2\C(=O)Nc3ccccc32)cc1 | 99 | 100 | 87 | 103 | 89 | 56 | 26 | 13 | 4 | 118% (inactive) |
| N#CCCc1ccc2c(c1)-c1[nH]c3ccc([N+](=O)[O-])cc3c1CC(=O)N2 |  | 31 | 13 | 48 | 17 | 61 | 37 | 8 | 1 | 69% (inactive) |
| Cc1cc(Nc2nc(-c3ccccc3)nc3ccccc23)n[nH]1 | 100 | 54 |  | 33 | 3 | 1 | 0 | -2 | 0 | 110% (inactive) |
| Cc1ccc(S(=O)(=O)/C=C/C#N)cc1 | 115 | 104 | 97 | 91 | 97 | 118 | 103 | 105 | 88 | 102% (inactive) |
| C[C@@H](N)[C@H]1CC[C@H](C(=O)Nc2ccncc2)CC1 | 96 | 113 | 101 | 107 | 100 | 95 | 89 | 73 | 82 | 103% (inactive) |
| COc1ccc(CNc2nc(N(CCO)CCO)nc3c2ncn3C(C)C)cc1 | 85 | 100 | 73 | 113 | 76 | 89 | 96 | 95 | 73 | 105% (inactive) |
| COc1cc2ncnc(N3CCN(C(=O)Nc4ccc(Oc5ccccc5)cc4)CC3)c2cc1OC | 67 |  |  | 110 | 118 | 51 | 48 | 15 | 7 | 113% (inactive) |
| Nc1nc(Nc2ccc(S(N)(=O)=O)cc2)nn1C(=S)Nc1c(F)cccc1F | -1 | -5 | -5 | -2 | -2 | 1 | 10 | 0 | 0 | 75% (inactive) |
| Cc1cccc(-c2[nH]c(C(C)(C)C)nc2-c2ccc3c(c2)OCO3)n1 | 88 | 96 | 102 |  | 97 | 93 |  | 106 | 95 |  |
| COc1ccc(C(=O)Nc2sc3c(c2C(N)=O)CCCC3)cc1OC | 109 | 87 | 86 | 126 | 101 | 93 | 96 | 69 | 46 | 96% (inactive) |
| Cc1cc2ncc(-c3ccccc3)nc2cc1C | 83 | 92 | 87 | 96 | 103 | 77 | 96 | 87 | 75 | 106% (inactive) |
| Cc1nc(-c2ccccc2)c(-c2ccncc2)o1 | 85 | 26 | 33 | 62 | 45 | 122 | 86 | 44 | 25 | 113% (inactive) |
| CO[C@@H]1[C@H](N(C)C(=O)c2ccccc2)C[C@H]2O[C@]1(C)n1c3ccccc3c3c4c(c5c6ccccc6n2c5c31)C(=O)NC4 | 75 | 89 |  | 77 | 45 | -3 | -2 | 1 | 3 | 101% (inactive) |
